SARS PLP yeast: inhibitors of SARS-CoV papain-like protease in yeast; S. cerevisiae expressing SARS-CoV PLpro, growth rescue; Potency, µM (series often up to 32.9 µM), inactives show at the highest dose activity, positive = growth rescue, actives largely listed as activators; 330,000 tested, 0.19% active; AID 485353; calls by dose curve; further: potency means the concentration at half of the fitted maximal effect; 0% is about no effect; nearly all actives have a fitted effect of over 55% in size
Pf growth 96h: P. falciparum growth inhibition at 96 hour, primary screen for plastid delayed-death inhibitors; P. falciparum luciferase reporter growth, 96 h; Potency, µM (doses to about 28.7 µM), for the others: top-dose activity change, negative = inhibition, actives largely listed as inhibitors; 320,000 tested, 6.9% active; AID 504834; further: potency means the concentration at half of the fitted maximal effect; on the % scale 0 is the no-effect control and ±100 the full control effect
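Compounds incubated with erythrocytes infected by luciferase-expressing P. falciparum (2% hematocrit, 0.05% parasitemia final) for 96 hours, 37 C in 5% CO2. Growth inhibition scored as decreased luciferase luminescence.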
Sm TGR inh: inhibitors of Schistosoma mansoni thioredoxin glutathione reductase; Q962Y6; purified TGR, DTNB reduction, TNB absorbance 405 nm; Potency, µM (titrated, usually from 114 µM), for inactives: at the top dose activity change, negative = inhibition, most hits filed as inhibitors; 360,000 tested, 3% active; AID 485364; further: potency means the concentration at half of the fitted maximal effect; on the % scale 0 is the no-effect control and ±100 the full control effect; nearly all actives have a fitted effect of over 60% in size
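TGR 20 nM + NADPH 100 uM (dispensed conc.), cpd preinc 15 min RT; start with NADPH (500 uM addition) then DTNB (15 mM addition). Kinetic TNB absorbance, 405 nm filter. Four-parameter Hill fit across titration.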
HCV inh: inhibitors of hepatitis C virus infection. Huh7.5.1 HCVcc-Cre infection, luciferase reporter, 44 h. Potency, µM (series often up to 41.8 µM), for inactives: at the highest dose activity change, negative = inhibition, usual class: inhibitors. 340,000 tested, 3.4% active. AID 651820; further: potency means the concentration at half of the fitted maximal effect; on the % scale 0 is the no-effect control and ±100 the full control effect
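After 44 h co-culture of compound, cells and HCVcc-Cre (~0.5 moi), substrate is added for 15 min at room temperature and luciferase measured over 15 sec. Cells were seeded at 1,000/well and pre-cultured 4 h.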
HCMV antiviral: inhibitors of human cytomegalovirus. activity change, negative = inhibition, % at 57.5 µM. AID 1259415. HFF cells, HCMV-luciferase reporter, 72 h; hits give low values. 410,000 tested, 4.5% active; in the data active means activity change below about -60%; inconclusive means no clear call, values can overlap the other calls; inactive means above about -39%; further: on the % scale 0 is the no-effect control and ±100 the full control effect
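HFF cells seeded 16 h at 37C, treated with compounds, infected with luciferase-reporter HCMV at MOI 1 PFU/cell; luciferase read at 72 h post infection, normalized to buffer-only and Salinomycin controls.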
Pf growth 48h: P. falciparum growth inhibition at 48 hours (one generation); AID 504832; Potency, µM (top dose mostly 28.7 µM), inactives show at the highest dose activity change, negative = inhibition, most hits filed as inhibitors; 310,000 tested, 5.9% active; P. falciparum luciferase growth in erythrocytes, 48 h; further: potency means the concentration at half of the fitted maximal effect; on the % scale 0 is the no-effect control and ±100 the full control effect
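Growth was read as firefly luciferase luminescence after a 48 h, 37 C, 5% CO2 exposure of compounds to reporter-bearing P. falciparum cultures (0.1% parasitemia, 2% hematocrit final) in Albumax-supplemented RPMI 1640.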
Active calls of the source: *; i = inactive; u = inconclusive; x = no result given; ! = a repeat was not active. Compounds with a hit are over-represented: about 15% of the library has one in this group of screens. Unless noted, the call rests on the fitted dose curve; in most records, active means well fitted curve in the direction sought with a large enough effect; inconclusive means small, poorly fitted or top-dose-only effect, or another doubt; inactive means no such curve, though single readings can be large; an effect the other way counts as inactive or inconclusive.

SMILES | SARS PLP yeast | Pf growth 96h | Sm TGR inh | HCV inh | HCMV antiviral | Pf growth 48h
CC1CCCN(Cc2nc3c(c(=O)n(C)c(=O)n3C)n2Cc2ccc(Cl)cc2)C1 (stereo unspecified) | x | x | 5.6% | x | 8.3 | x
CCCOc1ccc(N2C(=O)CC(SCCN)C2=O)cc1 (stereo unspecified) | -27.9% | u | 35.5µM* | 6.6% | 147.9 | 216.0%
COc1ccc(N2CCN(C(=S)NCCc3ccccc3)CC2)cc1 | x | x | x | -16.3% | -29.7 | x
CCOC(=O)c1c(C)c(-c2ccccc2)n(CC(=O)Nc2ccc(OCC)cc2)c1C | x | x | 3.5% | x | 2.0 | x
Cc1ccc(S(=O)(=O)NNC(=O)c2ccc3ccccc3n2)cc1 | -3.1% | u | 5.2% | 8.9% | 55.5 | -2.3%
COC(=O)c1c(NC(=O)c2ccco2)sc2c1CCN(C(C)C)C2 | -1.7% | u | -32.6% | -23.0% | 6.4 | -0.9%
COc1ccc(CN(C)C(=O)c2cccc(Oc3ccccc3)c2)c(OC)c1OC | -10.2% | -2.4% | -0.6% | u | u | -14.7%
Nc1ncnc2c1cnn2C1CCCCC1 | 0.4% | u | -0.9% | 7.7% | 16.6 | 72.9%
CN(C)c1oc(-c2ccc(OCc3ccccc3)cc2)nc1C#N | -11.0% | 5.22µM* | 100µM* | u | 0.4 | -13.5%
CC1CCCC2(C1)NC(=S)c1c(sc3c1CCCC3)N2 (stereo unspecified) | -1.5% | 5.22µM* | 6.2% | -14.6% | 34.3 | x
Cc1ccc(-c2csc(=Nc3cccnc3)n2CCCn2ccnc2)cc1C | 5.7% | 3.7µM* | -16.3% | u | -94.7* | 10.4µM*
CCN(C(=O)N1CCOCC1)c1ccccc1C | -4.7% | 6.57µM* | 5.7% | 21.7% | 16.0 | 0.0%
N#Cc1ccccc1NC(=O)COC(=O)c1ccc(F)cc1F | -0.9% | 50.9% | 9.8% | 7.9% | 1.0 | 29.3%
Cc1ccc(/C=C/C(=O)NC(=S)Nc2ccccc2C(=O)NC2CCCCC2)cc1 | 2.6% | u | 10.5% | -20.2% | -36.1 | u
CCN(Cc1ccccc1)C1CCN(Cc2ccc(SC)cc2)CC1 | -3.6% | -25.6% | 2.0% | 7.08µM* | u | u
CC(=O)c1ccc2c(c1)C1C=CCC1C(C(=O)O)N2 (stereo unspecified) | 0.2% | 22.1% | u | -6.2% | 24.7 | 32.9%
O=C1c2ccccc2C(O)N1Cc1ccc2c(c1)OCO2 (stereo unspecified) | -7.9% | 0.9% | -9.0% | 10.4% | -21.8 | x
O=C(CN(Cc1ccc(F)cc1)C(=O)CCC(=O)Nc1ccccn1)NCCc1ccccc1 | 2.1% | u | 2.1% | -7.7% | -30.8 | -10.6%
Cc1cc(OCC(=O)Nc2ccc3c(c2)OCCO3)ccc1Cl | -32.7% | 8.28µM* | 8.1% | 12.5% | 34.0 | 3.1%
Cc1ccc(S(=O)(=O)NCC(=O)OCC(=O)c2c(N)n(C)c(=O)n(C)c2=O)cc1 | -7.6% | 24.5% | 3.7% | 3.3% | -32.2 | 22.3%
COc1ccc(CCNC(=O)c2nnn(-c3ccc4c(c3)OCCO4)c2N)cc1OC | 25.7% | 0.4% | 2.1% | u | -75.3* | 151.3%
O=C(CSc1nnc(C2CC2)n1Cc1ccco1)NCC(F)(F)F | 3.4% | -8.6% | 35.5µM* | 1.7% | 26.4 | 60.4%
Cc1ccc(CCC(=O)Nc2ncc(Cc3cccc(Cl)c3Cl)s2)o1 | -10.0% | 13.8% | 11.0% | u | -63.9* | -12.4%
O=C(NCC1CCCO1)C(c1cccs1)N(Cc1cccs1)C(=O)Cn1nnc(-c2cccs2)n1 (stereo unspecified) | -18.4% | -29.6% | -0.9% | -19.1% | -6.6 | u
Cc1ccc(S(=O)(=O)N2CCOCC2)cc1C(=O)NCCN1C(=O)S/C(=C\c2ccccc2Cl)C1=O | -7.0% | u | -8.4% | 12.6µM* | -33.9 | -13.5%
SMILES | SARS PLP yeast | Pf growth 96h | Sm TGR inh | HCV inh | HCMV antiviral | Pf growth 48h
Cc1[nH]c(-c2ccc(F)cc2)cc1C(=O)N1CCN(c2ccccc2F)CC1 | -7.6% | 3.7µM* | -14.9% | u | 29.5 | -50.9%
CCS(=O)(=O)c1ncc(Cl)c(C(=O)Nc2c(C(=O)c3ccc(C)cc3)oc3ccccc23)n1 | x | x | 0.1% | x | 4.2 | x
COc1cccc(/C=N/Nc2nc3ccccc3n3cnnc23)c1 | -3.6% | u | -6.7% | -17.6% | -27.9 | 18.0%
C1=C(c2ccccc2)N2CCN=C2S1 | -2.4% | x | 1.4% | -13.4% | -16.0 | 6.6%
Clc1cccc(Cl)c1NC1=NCCC1 | -3.5% | 3.2% | 3.4% | 14.0% | -6.9 | x
N#CCc1ccc(NC(=O)c2ccc(S(=O)(=O)N3CCCC3)cc2)cc1 | -1.1% | -3.4% | -0.2% | 14.1µM* | -16.8 | u
CCOCCc1nn2c(=O)cc(COC(=O)c3ccco3)nc2s1 | x | x | -20.7% | x | -1.0 | x
Cc1ccc(C(=O)N2CCN(c3ccc([N+](=O)[O-])c(NCc4cccnc4)c3)CC2)cc1 | -3.1% | 3.7µM* | 4.2% | 12.6µM* | -36.3 | 8.28µM*
O=C(CSc1nnc(Cc2cc(=O)[nH]c(=O)[nH]2)n1-c1ccc(Cl)cc1)N1CCc2ccccc21 | 1.7% | u | -9.7% | x | x | 2.94µM*
COc1ccc(NC(=O)C(=O)NCC(c2ccc3c(c2)OCO3)N2CCN(C)CC2)cc1 (stereo unspecified) | x | x | 10.9% | x | 0.0 | x
CCS(=O)(=O)N1CCN(CC(=O)NC2CCCCC2)CC1 | 1.2% | -16.9% | -1.7% | 9.7% | -18.6 | 14.7%
Cc1cc(N2CCOCC2)nc2ccc(NC(=O)CCC(=O)N3CCN(c4cccc(C(F)(F)F)c4)CC3)cc12 | 0.7% | 0.2% | -9.6% | 11.2µM* | 58.8 | 4.65µM*
CC(=O)c1cccc(CN2CCC(C(=O)Nc3ccc(-c4cccc(C)c4)cc3)CC2)c1 | -3.3% | -28.9% | 7.1% | u | -35.5 | 4.15µM*
CCOC(=O)c1sc(Nc2nc3cc4c(cc3s2)OCO4)cc1C | 8.4% | 9.28µM* | -23.5% | u | -39.6 | 8.28µM*
CCNc1nc(-c2sc(NC(=O)C(C)(C)C)nc2C)c(-n2cc(-c3ccccc3)nn2)s1 | x | x | x | x | -70.4* | x
COc1ccc(-c2nc3ccc([N+](=O)[O-])cc3o2)cc1 | -6.7% | 36.1% | -1.8% | 3.9% | -91.9* | 115.1%
CCc1n(CC(O)COC2CCCCC2)c2ccccc2[n+]1C (stereo unspecified) | 0.4% | u | -0.2% | 11.3% | -29.9 | 2.62µM*
CCOc1ccccc1C(=O)Nc1ccc(S(=O)(=O)N2CCOCC2)cc1 | 12.3% | 17.3% | -8.9% | 12.6µM* | -11.2 | -17.5%

Bioassay records deposited in PubChem by National Center for Advancing Translational Sciences (NCATS).
